GAA850 FXN act: increases GAA850 frataxin promoter reporter activity | HEK293 lucGAA850 FXN promoter luciferase reporter, 24 h; percent of 10 µM SAHA response | activation, % at 6 µM | actives 0.56% (n = 360,000);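 active = activation above the average of all compounds screened plus 3 SD, cutoff fixed separately per campaign, cut at about 7.5% in these data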
Wnt bcat act: activators of Wnt/beta-catenin signaling. Wnt/beta-catenin reporter cell assay, activator, plate reader. activation, % at 9.35 µM. actives 1.2% (n = 300,000); in the data active = activation above about 30%, passing the limit was not always enough; inconclusive = no clear call, values can overlap the other calls
AHR act: activators of human aryl hydrocarbon receptor | AHR-responsive luciferase reporter cells, luminescence | activation, % at 5 µM | actives 2.5% (n = 320,000) | AID 2796; in the data active = activation above about 47%
esBAF inh: SWI/SNF esBAF complex inhibition | mouse ES cells, Bmi1-luciferase knock-in reporter, 24 h; 100% = twice the neutral-well signal | reporter increase, % at 12.5 µM | actives 2% (n = 350,000); in the data active = activation above about 40%; inconclusive = no clear call, values can overlap the other calls;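 also: a rise in the Bmi1 reporter signal indicates esBAF inhibition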
MITF act: MITF TRPM1 promoter activation in melanoma cells; AID 588334; activation, % at 12.5 µM; SK-MEL-5 TRPM1-promoter luciferase, 24 h; % of positive control, neutral wells = 0; actives 0.75% (n = 300,000);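 active = mean activation of at least 80% with every replicate also reaching 80%; inconclusive = mean reaches 80% but some replicate falls short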
Each line names hits and unclear results; the compound was inactive in the other large screens; ! = not active in a repeat. Most compounds without a hit are left out; they make up all but 4.2% or so of the library.

COc1cccc(NC(=O)c2cccs2)c1	esBAF inh inconclusive (no result: Wnt bcat act)
COC(=O)COc1ccc2cc(-c3ccc(OC)cc3)c(=O)oc2c1	none
Cc1cc(C(=O)Nc2cccnc2)cs1	none (no result: Wnt bcat act)
OCCc1ccc(NCCc2cccs2)cc1	esBAF inh 54 (no result: GAA850 FXN act, AHR act, MITF act)
O=C(CN1CCOCC1)NCC[C@@H]1CC[C@H](NC(=O)Nc2ccc(Cl)cc2)[C@@H](CO)O1	none (no result: GAA850 FXN act, Wnt bcat act, AHR act, MITF act)
Cc1ccc(C(=O)Nc2cccnc2)cc1C	esBAF inh 46 (no result: AHR act, MITF act)
C[C@@H]1CN([C@H](C)CO)C(=O)Cc2cc(NS(=O)(=O)c3cccs3)ccc2O[C@H]1CN(C)S(=O)(=O)c1cccs1	none (no result: GAA850 FXN act, Wnt bcat act, AHR act, MITF act)
C/C(=N\OC(=O)NC(C)C)c1sc(-c2ccccc2)nc1C	esBAF inh 63, MITF act 105
CC(C)c1ccc2c(c1)C1Cc3ccccc3C1N2 (stereo not given)	AHR act 51.5 (no result: esBAF inh)
C[C@@H]1CN([C@@H](C)CO)C(=O)c2cc(NC(=O)Nc3ccccc3)ccc2O[C@H]1CN(C)Cc1ccc(Cl)c(Cl)c1	none (no result: GAA850 FXN act, Wnt bcat act, AHR act, MITF act)
CCCNC(=O)C[C@H]1CC[C@@H]2[C@H](COC[C@H](O)CN2C(=O)Nc2cccc(Cl)c2)O1	none (no result: GAA850 FXN act, Wnt bcat act, AHR act, MITF act)
CCOc1ccccc1NC(=O)c1sc2ncn(CC(=O)N3CCOCC3)c(=O)c2c1C	AHR act 55
COc1ccc(S(=O)(=O)N(C)C[C@@H]2Oc3ccc(NC(=O)CCN4CCOCC4)cc3CC(=O)N([C@@H](C)CO)C[C@H]2C)cc1	none (no result: GAA850 FXN act, Wnt bcat act, AHR act, MITF act)
Cc1ccc(NC(=O)c2ccc(-n3cccn3)c([N+](=O)[O-])c2)cc1	none
COc1ccc(Cl)cc1NC(=O)C/C(C)=N/NC(=O)c1ccccc1[N+](=O)[O-]	none (no result: MITF act)
COCC#Cc1ccc2c(c1)O[C@@H](CN(C)C(=O)Nc1ccccc1F)[C@@H](C)CN([C@@H](C)CO)S2(=O)=O	none (no result: GAA850 FXN act, Wnt bcat act, AHR act, MITF act)
COC(=O)C[C@@H]1CC[C@H]2[C@@H](COC[C@H](O)CN2C(=O)Nc2cccc(F)c2)O1	none (no result: GAA850 FXN act, Wnt bcat act, AHR act, MITF act)
C/C=C/c1ccc([C@@H]2[C@H](CN(C)S(=O)(=O)c3ccccc3)N[C@@H]2CO)cc1	none (no result: GAA850 FXN act, Wnt bcat act, AHR act, MITF act)
CSc1ccc(-c2sc(Nc3cccc4ccccc34)n[n+]2-c2ccccc2)cc1	none
O=C(O)C[C@H]1CC[C@@H](NC(=O)c2ccccc2F)[C@H](CO)O1	none (no result: GAA850 FXN act, Wnt bcat act, AHR act, MITF act)
CCCCCc1ccc(-c2cn(Cc3ccc(C(=O)c4ccccc4)cc3)nn2)cc1	esBAF inh 53
COC(=O)c1ccc(N/N=C/c2cc([N+](=O)[O-])cc(OC)c2O)cc1	none
Cc1cccc2c1nc(-c1ccccc1)n1cnnc21	none (no result: Wnt bcat act, MITF act)
CC1CCC(NC(=O)c2cccn2C)CC1 (stereo not given)	Wnt bcat act 42 (no result: AHR act)
Cc1cccc(S(=O)(=O)N2CCCCN3[C@@H](CO)[C@@H](c4ccc(C#C[C@@H](C)O)cc4)[C@@H]3C2)c1	none (no result: GAA850 FXN act, Wnt bcat act, AHR act, MITF act)
Cc1ccc(S(=O)(=O)N(C)C[C@H]2Oc3ccc(NS(=O)(=O)c4c(C)noc4C)cc3C(=O)N([C@@H](C)CO)C[C@H]2C)cc1	none (no result: GAA850 FXN act, Wnt bcat act, AHR act, MITF act)
CSC1=N/C(=C\c2ccc(Cl)cc2)C(=O)N1N(C)C	none (no result: esBAF inh, MITF act)
COC(=O)/C(=C1/Oc2ccc(C(C)(C)C)cc2S1)C(F)(F)F	Wnt bcat act 37 (no result: esBAF inh)
COc1cc(OC)cc(C(=O)Nc2c(F)cccc2F)c1	AHR act 59 (no result: esBAF inh)
Cn1ncc([N+](=O)[O-])c1C(=O)Nc1ccc(-c2nc3ccccc3[nH]2)cc1	esBAF inh 56 (no result: Wnt bcat act)
CCN1CCN(Cc2ccccc2NC(=O)Nc2ccc(C)cc2)CC1	esBAF inh 43 (no result: Wnt bcat act)
CC1CCN(C(=O)CSc2nc3ccccc3s2)CC1	Wnt bcat act 42.0
COc1ccc(C2=Nn3c(nnc3-c3ccccn3)SC2)cc1	none
CCOC(=O)Nc1ccc2c(c1)C(=NO)c1ccccc1-2	Wnt bcat act 54.7 (no result: AHR act, esBAF inh)
O=C(Nc1cccc2nsnc12)c1cccs1	esBAF inh 47!
Cc1ccc(S(=O)(=O)/N=C(/NC(=S)Nc2ccccc2)c2ccccc2)cc1	Wnt bcat act inconclusive, esBAF inh 55
Cc1cc2nc(-c3ccc(=O)[nH]c3)n(Cc3ccccc3)c2cc1C	AHR act 79
COC(=O)Cn1c2ccc(C)cc2c2nc3ccccc3nc21	none (no result: AHR act)
COc1cc(-c2nc3c4ccccc4nc(=S)n3[nH]2)cc(OC)c1OC	AHR act 71
Cc1ccc2nc(SCC(=O)c3ccc(O)cc3O)[nH]c2c1	Wnt bcat act 41, esBAF inh 62
